Assay outcomes from PubChem.
TDP1 cell CPT: DT40-hTDP1 cell growth loss with CPT. chicken DT40 Tdp1-/-;hTDP1 cells + 20 nM CPT, ATP luminescence, 48 h. Potency, µM (highest dose often 46.2 µM), usual class: inhibitors. 12% of 420,000 active; also: nearly all actives have a fitted effect of over 55% in size
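Chicken DT40 Tdp1-/- cells complemented with human TDP1, 400 cells/well, exposed to compounds plus 20 nM camptothecin for at least 48 h at 37 C; viability read as ATP content by CellTiter-Glo luminescence.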
RORg inh: ROR gamma (mouse) transcription inhibition. P51450. Drosophila S2 Gal4-RORgamma UAS-luciferase reporter, 20 h. Potency, µM (doses to about 53.6 µM), most hits filed as inhibitors. 5.4% of 310,000 active; also: nearly all actives have a fitted effect of over 60% in size
Target sequence (P51450 whole entry, looked up, the tested form may be a part): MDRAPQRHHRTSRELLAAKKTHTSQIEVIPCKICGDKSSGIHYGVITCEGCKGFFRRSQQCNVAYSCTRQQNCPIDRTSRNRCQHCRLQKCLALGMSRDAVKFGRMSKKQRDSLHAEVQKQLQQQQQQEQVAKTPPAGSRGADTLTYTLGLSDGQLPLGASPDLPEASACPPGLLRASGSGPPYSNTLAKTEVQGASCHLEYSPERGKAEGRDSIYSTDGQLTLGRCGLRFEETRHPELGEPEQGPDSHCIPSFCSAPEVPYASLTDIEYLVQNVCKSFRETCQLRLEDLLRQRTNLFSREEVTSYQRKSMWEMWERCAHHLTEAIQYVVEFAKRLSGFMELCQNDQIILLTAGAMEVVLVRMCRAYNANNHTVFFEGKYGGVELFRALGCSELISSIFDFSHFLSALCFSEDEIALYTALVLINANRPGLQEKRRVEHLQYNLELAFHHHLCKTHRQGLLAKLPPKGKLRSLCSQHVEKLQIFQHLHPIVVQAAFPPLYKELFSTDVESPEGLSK
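Luciferase reporter read in Schneider cells carrying Gal4-RORγ (mouse) and UAS-Photinus luciferase; cells given compound 1 h before 700 uM copper sulfate induction, then incubated 20 h at ambient temperature.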
DT40 TDP1 no CPT: qHTS for Inhibitors of human tyrosyl-DNA phosphodiesterase 1 (TDP1): qHTS in cells in absence of CPT; DT40 Tdp1-/- hTDP1 cells, no CPT, ATP luminescence, 48 h; Potency, µM (titrated, usually from 46.2 µM), hits mostly inhibitors; 15% of 420,000 active; AID 686978, 2013; also: nearly all actives have a fitted effect of over 55% in size
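Readout: luminescence from CellTiter-Glo after 30 min in the dark at RT. Cells: DT40 Tdp1-/- with stable hTDP1, 400/well. Exposure: compounds alone, ≥48 hr, 37 °C.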
VP16 counter: counter-screen for ROR gamma inhibitors: Gal4-VP16 reporter | Potency, µM (doses to about 53.6 µM), hits mostly inhibitors | Drosophila S2 Gal4-VP16 UAS-luciferase, luminescence, 20 h | AID 2546 | 3.5% of 310,000 active;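 also: Gal4-VP16 expression switched on by copper sulfate through the metallothionein promoter; nearly all actives have a fitted effect of over 50% in size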
LDHA block: inhibitors of human lactate dehydrogenase A; P00338; purified LDHA, NADH/diaphorase-resazurin fluorescence; hits give low values; activity change, % (values are at about 110 or 230 µM); 0.15% of 480,000 active; in the data active = activity change below about -30%; inconclusive = mostly about -25% to -30%
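Human LDH5 at 2 nM final in Tris HCl pH 7.4 with 0.06 mM NADH and 0.2 mM pyruvate, reacted 5 minutes at room temperature. Remaining NADH coupled via diaphorase/resazurin; resorufin fluorescence read at 0 and 20 minutes, normalized to enzyme-free and DMSO wells.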
IL1B secr inh: blocks inflammasome-driven IL-1 beta release. activity change, % at 57.5 µM. 4.7% of 360,000 active. THP-1 LPS/ATP IL-1B secretion, AlphaLISA, 16 h; hits give low values; in the data active = activity change below about -50%; inconclusive = mostly about -30% to -49%
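THP-1 cells pretreated 1 hr with compounds (up to 57.5 uM final), then stimulated with LPS (250 ng/mL final) plus ATP (1.25 mM final); secreted IL-1B measured by AlphaLISA after 16 hr, decreased signal indicating inhibition.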
Hits are given with their value; i = inactive; ? = inconclusive; nt = no result given; [ ] = dose if it differs, or a comment. Shown are actives, neighbours in structure and some others; about 18% of the full set was active somewhere. Unless noted, calls follow the shape of the dose curve; as a rule, active = well fitted curve in the direction sought with a large enough effect; inconclusive = small, poorly fitted or top-dose-only effect, or another doubt; inactive = no such curve, though single readings can be large; an effect the other way counts as inactive or inconclusive.

SMILES	TDP1 cell CPT	RORg inh	DT40 TDP1 no CPT	VP16 counter	LDHA block	IL1B secr inh
Cc1ccc(-c2nc(N)sc2-c2ccc(C)cc2)cc1	?	?	16.4µM	?	i	i
COCCC(=O)N1CCc2c([nH]c3ccccc23)C1C(C)(C)C (stereo unspecified)	i	i	i	i	i	i
COC1=C(Nc2ccc(OC)cc2)C(=O)c2ccccc2C1=O	29µM	i	15µM	i	i	?
CC[n+]1c(C)cc2c(sc3ccccc32)c1C	12µM	i	2.9µM	i	i	i
Cc1nn(Cc2ccc(Br)cc2)c(C)c1NC(=O)c1nn(C)cc1Cl	?	i	18.4µM	i	i	i
CCc1ccc(C(O)c2ncc(-c3ccccc3C(F)(F)F)[nH]2)cc1 (stereo unspecified)	29.1µM	nt	?	nt	i	i
Cc1nc2ccccc2c(-c2ccccc2)c1C(=O)/C=C/c1ccccc1	nt	nt	nt	nt	i	nt
CCCN1C(=O)C(C)=C(C)C1c1cn(C)c2ccccc12 (stereo unspecified)	nt	nt	nt	nt	i	nt
Cc1cc(NC(=O)Nc2csc3c2CCCC3)ccc1Br	8.2µM	nt	9.2µM	nt	i	nt
Cc1ccc(-n2c(C)c3c(C)nnc(C)c3c2C)cc1N	21µM	i	?	i[10 µM]	i	i
CC(N(C)CC(=O)NC(C)(C#N)C1CC1)C(C)(C)C (stereo unspecified)	nt	nt	nt	nt	i	nt
Cc1ccc(C)c(N2CCN(C(=O)C3CCN(c4nc(-c5ccc(C(C)C)cc5)no4)CC3)CC2)c1	?	nt	10.3µM	nt	i	nt
Cc1ccc2[nH]cc(C(=O)NCc3cccs3)c(=O)c2c1	23µM	?	23µM	i	i	-71
Cc1ccccc1-c1cc2c(nn1)-c1ccccc1C2=O	?	10µM	?	8.9µM	i	i
O=C(Nc1ccc(-c2nc3c(ccc4ccccc43)o2)cc1)c1ccco1	?	?	18.4µM	?	i	i
COc1ccc(OCC(=O)Nc2nc3ccc(NC(C)=O)cc3s2)cc1	i	i	i	i	i	i
NC(=O)SCC(=O)Nc1ccc(Cl)cc1	20.6µM	?	?	i	i	-88.7
COc1cc(CN(C(=O)c2ccc3c(c2)OCC(=O)N3)C2CC2)ccc1OC(F)F	nt	nt	nt	nt	i	nt
CCc1ccc(C2C=C(c3ccc(OC)cc3)Nc3nnnn32)cc1 (stereo unspecified)	nt	nt	nt	nt	i	nt
COc1ccc(C)cc1N(C)C(=O)CCc1nc(-c2ccccc2F)no1	18µM	nt	?	nt	i	nt
Cc1nn(-c2ccccc2)c2c1N(CCCC(=O)NCc1ccc(Cl)cc1)C(=O)CS2	25.9µM	nt	23.1µM	nt	i	nt
Cc1nc2cccnc2n1-c1cccc(C(=O)N2CCN(c3ccc(Cl)cc3)CC2)c1	5.8µM	nt	2.6µM	nt	i	nt
COc1ccc(NC(=O)CSc2nc(N)c3cc4c(nc3n2)CCCC4)cc1	?	?	14.6µM	i	i	i
O=C(CCN1N=C(c2ccccc2)CCC1=O)NC1CCCC1	i	i	i	i	i	i
CCOC(=O)C(N)c1ccccc1 (stereo unspecified)	nt	nt	nt	nt	i	nt
SMILES	TDP1 cell CPT	RORg inh	DT40 TDP1 no CPT	VP16 counter	LDHA block	IL1B secr inh
CC(Oc1cccc(Cl)c1)C(=O)Nc1cc(S(=O)(=O)N2CCOCC2)ccc1N1CCCCC1 (stereo unspecified)	?	nt	21µM	nt	i	i
CCN1CCN(c2ccc(NC(=O)c3cccc(OCc4ccccc4)c3)cc2)CC1	?	i	?	i	i	-80.3
COc1ccc(-n2nc3ccc(NC(=O)c4c(OC)cccc4OC)cc3n2)cc1	16µM	nt	15µM	nt	i	nt
CCN(CC)C(=O)c1sc(NC(=O)C(C)Sc2nc(-c3ccccc3)cc(C(F)(F)F)n2)c(C(=O)OC)c1C (stereo unspecified)	7.3µM	nt	7.3µM	nt	i	nt
CCc1ccccc1NC(=O)CSCc1cnn(-c2ccccc2)c1-n1cccc1	?	nt	?	nt	i	nt
Cc1noc(C)c1CN1C(=O)NC(Cc2ccccc2)(Cc2ccccc2)C1=O	?	11µM	?	i	i	i
CCn1c(SCC(=O)Nc2cc(C)on2)nc2sc3c(c2c1=O)CCCC3	?	?	6.51µM	?	i	i
O=C(N/N=C/c1c(Cl)cccc1Cl)c1n[nH]c2c1CCCC2	23µM	i	12µM	i	i	i
CCCCc1c(-c2cccc(Cl)c2)ncn1CCc1ccccc1OC	8.2µM	nt	8.2µM	nt	i	-58
COc1ccccc1CN1CCC2(CC1)CCN(C(=O)c1ccncc1)CC2	i	i	i	i	nt	nt
